In PubChem BioAssay (NCI):
The panel holds about 79,000 compounds, 15% with a hit somewhere; the sample as a whole holds those more often. Values without a mark were called inactive. Rule as the data show it: active = growth inhibition above about 70%; inactive = the rest.

experiment: NCI Yeast Anticancer Drug Screen. Data for the mec2-1 strain (AID 157); details: S. cerevisiae mec2-1 strain, at 50.0 µM, active compounds read high
Procedure, shortened: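 Yeast mec2-1 mutant treated with compound. Readout: growth inhibition vs vehicle controls.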

Row | SMILES | growth inhibition
1 | CNC1=C(Sc2ccc(Cl)cc2)C(=O)c2ccccc2C1=O | 19.4%
2 | COc1c(OC2OC(CO)C(O)C(O)C2O)cc2c(c1OC)-c1ccc(OC)c(=O)cc1C(NC(C)=O)CC2 (stereo not given) | 8.75%
3 | NS(=O)(=O)c1ccc(N=C2C=CC(=O)C=C2)cc1 | 4.5%
4 | Cc1cc(Cl)nc2ccc(Cc3ccc(Cl)cc3)cc12 | -2.65%
5 | Cc1cc(N(CCC#N)CCC#N)ccc1/C=C(\NC(=O)/C=C/c1ccccc1)C(=O)N=[N+]=[N-] | -31.9%
6 | CCCCCCn1c(=O)cc2n(c1=O)CCC2 | 11.3%
7 | O=C(O)c1ccccc1-c1ccccc1C(=O)O | -9.6%
8 | COC(=O)C1C(=C(c2ccccc2)c2ccccc2)C1c1ccccc1 (stereo not given) | -15.2%
9 | O=C(CCc1ccccc1)NC(=S)Nc1cc(C(F)(F)F)ccc1Cl | 14.2%
10 | COC1OCC(OS(C)(=O)=O)C(NC(C)=O)C1OS(C)(=O)=O (stereo not given) | -2.85%
11 | CC(=O)OC/C=C(C)/C=C/C=C(C)/C=C/C1=C(C)CCCC1(C)C | -34%
12 | C=CCN1C(=O)c2ccccc2S1(=O)=O | -2.35%
13 | O=C(CN1CCOCC1)CC(O)(C(F)(F)F)C(F)(F)F | 2.05%
14 | CC1(C)CC([N+](C)(C)CCCCCC[N+](C)(C)C2CC(C)(C)N(O)C(C)(C)C2)CC(C)(C)N1O | 0.45%
15 | O=C1c2cc(Cl)ccc2-c2ccc(Cl)cc21 | 2.85%
16 | CC(=C(C#N)C#N)c1ccccc1 | 2.5%
17 | COc1ccc(NC(=O)NCc2ccc(C)c(C)c2)cc1 | 38.8%
18 | CC(C)(C)C1CCC(O)(CSc2ccccc2)CC1 (stereo not given) | 1.45%
19 | COc1cc(C(c2cc3c(cc2O)OCO3)n2ccnc2)cc(OC)c1OC (stereo not given) | 1.6%
20 | CC(=N/NC(=S)NCCN1CCCC1)/C(C)=N\NC(=S)NCCN1CCCC1 | 4.95%

Row | SMILES | growth inhibition
21 | COc1ccc(/C=C/C(=O)c2ccc(Br)cc2)cc1 | -67.5%
22 | CCCCCCCCCC(C)=O | -4.4%
23 | c1ccc(-c2c(-c3ccc4c(c3)CCCC4)c(-c3ccccc3)c3c(c2-c2ccccc2)-c2cccc4cccc-3c24)cc1 | 2.8%
24 | O=c1c(SCc2ccccc2)c(N2CCOCC2)cnn1-c1ccccc1 | -1.85%
25 | CC1=Nc2ccccc2NC2(C1)C(C1COC(C)(C)O1)OC1OC(C)(C)OC12 (stereo not given) | 13.8%
26 | COc1ccc(-c2cc(-c3ccccc3)c(-c3ccccc3)nn2)cc1CN1CCOCC1 | -29.2%
27 | O=C1CCCc2[nH]c3ccc(Cl)cc3c21 | 0.3%
28 | Cc1cc(C)c2c(=O)cc(-c3cccc(F)c3)[nH]c2n1 | -0.65%
29 | O=C(CN(Cc1ccccc1)Cc1ccccc1)C(O)C1OC(c2ccccc2)OCC1O (stereo not given) | -5.55%
30 | CN1CC(=O)N2CCCCC2C(c2ccccc2)C1 (stereo not given) | 2.85%
31 | O=C1C(N=Nc2ccccc2)Sc2nc3ccccc3n21 (stereo not given) | -3.2%
32 | O=C(OC1OC(COCc2ccccc2)C(OCc2ccccc2)C1OCc1ccccc1)c1ccc([N+](=O)[O-])cc1 (stereo not given) | -12.2%
33 | O=[N+]([O-])c1ccc(S(=O)(=O)N/N=C/c2ccco2)cc1 | 5.95%
34 | CC1CN=C(N(Cc2ccccc2)C(=O)Nc2ccc(Cl)c(Cl)c2)S1 (stereo not given) | 27.9%
35 | N#Cc1c2c(c(=O)n3c1[nH]c1ccccc13)CCCC2 | 5.35%
36 | C/C(=C/CCl)[N+](=O)[O-] | -10.4%
37 | C(=Nc1ccc2ccccc2c1)c1cccs1 | -3.2%
38 | CSc1nc2cc(C)c(C)cc2[nH]1 | -3.1%
39 | CC(C)(C)OC(=O)NCCNC(=O)OCc1ccccc1 | -12.2%
40 | CC(=O)N1CCc2[nH]c3ccccc3c2CC1 | -7.05%

experiment: NCI Yeast Anticancer Drug Screen. Data for the sgs1 mgt1 strain (AID 161);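 also: 0% = growth of cultures given vehicle only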; details: S. cerevisiae sgs1 mgt1 strain, at 50.0 µM, active compounds read high
Procedure, shortened: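 Mutant yeast exposed to compound; growth scored against vehicle-only wells.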

Row | SMILES | growth inhibition
41 | CNC1=C(Sc2ccc(Cl)cc2)C(=O)c2ccccc2C1=O | 1.45%
42 | COc1c(OC2OC(CO)C(O)C(O)C2O)cc2c(c1OC)-c1ccc(OC)c(=O)cc1C(NC(C)=O)CC2 (stereo not given) | 10.8%
43 | NS(=O)(=O)c1ccc(N=C2C=CC(=O)C=C2)cc1 | -0.2%
44 | Cc1cc(Cl)nc2ccc(Cc3ccc(Cl)cc3)cc12 | -5.2%
45 | Cc1cc(N(CCC#N)CCC#N)ccc1/C=C(\NC(=O)/C=C/c1ccccc1)C(=O)N=[N+]=[N-] | -44.9%
46 | CCCCCCn1c(=O)cc2n(c1=O)CCC2 | 22.1%
47 | O=C(O)c1ccccc1-c1ccccc1C(=O)O | -10.9%
48 | COC(=O)C1C(=C(c2ccccc2)c2ccccc2)C1c1ccccc1 (stereo not given) | -11.8%
49 | O=C(CCc1ccccc1)NC(=S)Nc1cc(C(F)(F)F)ccc1Cl | 33.5%
50 | COC1OCC(OS(C)(=O)=O)C(NC(C)=O)C1OS(C)(=O)=O (stereo not given) | -3.05%
51 | CC(=O)OC/C=C(C)/C=C/C=C(C)/C=C/C1=C(C)CCCC1(C)C | -20.3%
52 | C=CCN1C(=O)c2ccccc2S1(=O)=O | -5.95%
53 | O=C(CN1CCOCC1)CC(O)(C(F)(F)F)C(F)(F)F | -1.65%
54 | CC1(C)CC([N+](C)(C)CCCCCC[N+](C)(C)C2CC(C)(C)N(O)C(C)(C)C2)CC(C)(C)N1O | 14.9%
55 | O=C1c2cc(Cl)ccc2-c2ccc(Cl)cc21 | -4.85%
56 | CC(=C(C#N)C#N)c1ccccc1 | 13.1%
57 | COc1ccc(NC(=O)NCc2ccc(C)c(C)c2)cc1 | 22.3%
58 | CC(C)(C)C1CCC(O)(CSc2ccccc2)CC1 (stereo not given) | -1.75%
59 | COc1cc(C(c2cc3c(cc2O)OCO3)n2ccnc2)cc(OC)c1OC (stereo not given) | -13.1%
60 | CC(=N/NC(=S)NCCN1CCCC1)/C(C)=N\NC(=S)NCCN1CCCC1 | 47.6%

Row | SMILES | growth inhibition
61 | COc1ccc(/C=C/C(=O)c2ccc(Br)cc2)cc1 | -34.2%
62 | CCCCCCCCCC(C)=O | -16%
63 | c1ccc(-c2c(-c3ccc4c(c3)CCCC4)c(-c3ccccc3)c3c(c2-c2ccccc2)-c2cccc4cccc-3c24)cc1 | -2.45%
64 | O=c1c(SCc2ccccc2)c(N2CCOCC2)cnn1-c1ccccc1 | 22.8%
65 | CC1=Nc2ccccc2NC2(C1)C(C1COC(C)(C)O1)OC1OC(C)(C)OC12 (stereo not given) | 20.3%
66 | COc1ccc(-c2cc(-c3ccccc3)c(-c3ccccc3)nn2)cc1CN1CCOCC1 | -17.1%
67 | O=C1CCCc2[nH]c3ccc(Cl)cc3c21 | -10.9%
68 | Cc1cc(C)c2c(=O)cc(-c3cccc(F)c3)[nH]c2n1 | -28.2%
69 | O=C(CN(Cc1ccccc1)Cc1ccccc1)C(O)C1OC(c2ccccc2)OCC1O (stereo not given) | -2.3%
70 | CN1CC(=O)N2CCCCC2C(c2ccccc2)C1 (stereo not given) | -0.25%
71 | O=C1C(N=Nc2ccccc2)Sc2nc3ccccc3n21 (stereo not given) | 2.85%
72 | O=C(OC1OC(COCc2ccccc2)C(OCc2ccccc2)C1OCc1ccccc1)c1ccc([N+](=O)[O-])cc1 (stereo not given) | 16.2%
73 | O=[N+]([O-])c1ccc(S(=O)(=O)N/N=C/c2ccco2)cc1 | 0.9%
74 | CC1CN=C(N(Cc2ccccc2)C(=O)Nc2ccc(Cl)c(Cl)c2)S1 (stereo not given) | -0.35%
75 | N#Cc1c2c(c(=O)n3c1[nH]c1ccccc13)CCCC2 | 19.8%
76 | C/C(=C/CCl)[N+](=O)[O-] | -4.95%
77 | C(=Nc1ccc2ccccc2c1)c1cccs1 | 12.6%
78 | CSc1nc2cc(C)c(C)cc2[nH]1 | 27.8%
79 | CC(C)(C)OC(=O)NCCNC(=O)OCc1ccccc1 | -16.7%
80 | CC(=O)N1CCc2[nH]c3ccccc3c2CC1 | -4.55%
